Broadly, the AC50 is the concentration giving half of the maximal activity seen.

Settings in all cases: mRNA level, 48 h; actives raise or lower the signal
Read-out in assay [1]: Bcl-2 (BID) gene, BID (gene 637)
The experiment in a line: LTEA_HepaRG_BID: Life Technologies and Expression Analysis (LTEA) Assay for Bcl-2 (BID) gene using HepaRG (AID 2283476). In a few lines: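 Gene expression by qRT-PCR in HepaRG cells after 48 h exposure, duplicate wells, eight half-log concentrations topping at 100 uM in 0.5% DMSO. Normalized to ACTB, GAPDH, POLR2A; bidirectional fitting relative to DMSO.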

Read-out in assay [2]: Caspase-3 (Homo sapiens) (UniProt P42574)
The experiment in a line: LTEA_HepaRG_CASP3: Life Technologies and Expression Analysis (LTEA) Assay for cysteine-aspartic acid protease (CASP3) using HepaRG (AID 2283477). The method, boiled down:
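In HepaRG liver cells dosed for 48 h at up to 100 uM (eight-point, duplicate), CASP3 expression changes are scored by qRT-PCR. Activity is fitted in both directions with 0.5% DMSO as baseline.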

Read-out in assay [3]: Cytochrome P450 (CYP24A1), CYP24A1 (gene 1591)
Nature of the assay: LTEA_HepaRG_CYP24A1: Life Technologies and Expression Analysis (LTEA) Assay for Cytochrome P450 (CYP24A1) using HepaRG (AID 2283478). In a few lines:
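Human liver HepaRG cultures receive each chemical for 48 h across an eight-point half-log series topping at 100 uM in 0.5% DMSO. Induction or suppression of CYP24A1 mRNA is scored relative to vehicle after housekeeping-gene normalization.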

Read-out in assay [4]: Cytochrome P450 (CYP1A2), CYP1A2 (gene 1544)
The experiment in a line: LTEA_HepaRG_CYP1A2: Life Technologies and Expression Analysis (LTEA) Assay for Cytochrome P450 (CYP1A2) using HepaRG (AID 2283479).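 As to AC50: TaqMan qRT-PCR transcript level normalized to ACTB GAPDH and POLR2A.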 The method, boiled down: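 Assesses CYP1A2 mRNA in human HepaRG liver cells after 48 h chemical exposure at up to 100 uM. Values come from qRT-PCR with bidirectional curve fitting relative to DMSO.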

Read-out in assay [5]: cysteine-aspartic acid protease (CASP8), CASP8 (gene 841)
The experiment in a line: LTEA_HepaRG_CASP8: Life Technologies and Expression Analysis (LTEA) Assay for cysteine-aspartic acid protease (CASP8) using HepaRG (AID 2283480). The method, boiled down:
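Differentiated HepaRG cells in serum-free induction medium, 48 h exposure, eight-point half-log series from 100 uM in 0.5% DMSO, duplicates. CASP8 mRNA by qRT-PCR, normalized to ACTB, GAPDH, POLR2A; bidirectional fit versus DMSO.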

Read-out in assay [6]: Cytochrome P450 (CYP2B6), CYP2B6 (gene 1555)
Nature of the assay: LTEA_HepaRG_CYP2B6: Life Technologies and Expression Analysis (LTEA) Assay for Cytochrome P450 (CYP2B6) using HepaRG (AID 2283481). The method, boiled down:
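Using 48 h treatment of HepaRG cells in serum-free induction medium, concentrations spanned half-log steps from 100 uM in 0.5% DMSO vehicle. CYP2B6 mRNA induction or loss is scored by qRT-PCR against DMSO.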

Read-out in assay [7]: Cytochrome P450 2C19 (Homo sapiens) (UniProt P33261)
Nature of the assay: LTEA_HepaRG_CYP2C19: Life Technologies and Expression Analysis (LTEA) Assay for CYP2C19 using HepaRG (AID 2283482). The method, boiled down:
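Human HepaRG liver cells received test chemicals for 48 h (highest 100 uM, half-log dilutions in 0.5% DMSO). CYP2C19 mRNA induction or loss is read by multiplexed qRT-PCR and fitted in both directions versus vehicle.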

Read-out in assay [8]: CYP2C8 (gene 1558)
Nature of the assay: LTEA_HepaRG_CYP2C8: Life Technologies and Expression Analysis (LTEA) Assay for CYP2C8 using HepaRG (AID 2283483). In a few lines: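 Differentiated HepaRG cells in serum-free induction medium exposed 48 h in duplicate to 8 half-log concentrations from 100 uM in 0.5% DMSO. CYP2C8 mRNA by qRT-PCR normalized to ACTB, GAPDH, POLR2A; bidirectional fit versus DMSO.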

Read-out in assay [9]: CYP2C9 (gene 1559)
Nature of the assay: LTEA_HepaRG_CYP2C9: Life Technologies and Expression Analysis (LTEA) Assay for CYP2C9 using HepaRG (AID 2283484). The method, boiled down: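 Differentiated human HepaRG cells in serum-free induction medium were exposed 48 h to chemicals in 8-point half-log series from 100 uM (0.5% DMSO), in duplicate. CYP2C9 mRNA was measured by qRT-PCR, normalized to ACTB/GAPDH/POLR2A, with bidirectional fitting versus DMSO.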

Read-out in assay [10]: CYP2E1 (gene 1571)
Nature of the assay: LTEA_HepaRG_CYP2E1: Life Technologies and Expression Analysis (LTEA) Assay for CYP2E1 using HepaRG (AID 2283485). In a few lines:
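HepaRG cells, plated 48 h, then exposed 48 h in serum-free induction medium to eight half-log concentrations from 100 uM in 0.5% DMSO, duplicate. CYP2E1 mRNA by qRT-PCR, normalized to ACTB/GAPDH/POLR2A; bidirectional fit versus DMSO.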

Each structure is given as a SMILES string. Active and inactive are the calls of the source. The calls were made as follows: active = hit-call score of the fitted dose curve at least 0.9, where 1 is the maximum; inactive = score below 0.9.

Sequence of Caspase-3 (Homo sapiens) (P42574 whole entry, looked up): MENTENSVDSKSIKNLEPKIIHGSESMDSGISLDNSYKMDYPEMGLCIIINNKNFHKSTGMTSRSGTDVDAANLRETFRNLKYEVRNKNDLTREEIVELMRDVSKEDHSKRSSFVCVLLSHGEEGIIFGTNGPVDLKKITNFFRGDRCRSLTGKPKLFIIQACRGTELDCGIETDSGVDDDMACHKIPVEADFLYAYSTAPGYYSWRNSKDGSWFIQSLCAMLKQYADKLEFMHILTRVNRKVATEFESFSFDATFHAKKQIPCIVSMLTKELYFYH
Sequence of Cytochrome P450 2C19 (Homo sapiens) (P33261 whole entry, looked up): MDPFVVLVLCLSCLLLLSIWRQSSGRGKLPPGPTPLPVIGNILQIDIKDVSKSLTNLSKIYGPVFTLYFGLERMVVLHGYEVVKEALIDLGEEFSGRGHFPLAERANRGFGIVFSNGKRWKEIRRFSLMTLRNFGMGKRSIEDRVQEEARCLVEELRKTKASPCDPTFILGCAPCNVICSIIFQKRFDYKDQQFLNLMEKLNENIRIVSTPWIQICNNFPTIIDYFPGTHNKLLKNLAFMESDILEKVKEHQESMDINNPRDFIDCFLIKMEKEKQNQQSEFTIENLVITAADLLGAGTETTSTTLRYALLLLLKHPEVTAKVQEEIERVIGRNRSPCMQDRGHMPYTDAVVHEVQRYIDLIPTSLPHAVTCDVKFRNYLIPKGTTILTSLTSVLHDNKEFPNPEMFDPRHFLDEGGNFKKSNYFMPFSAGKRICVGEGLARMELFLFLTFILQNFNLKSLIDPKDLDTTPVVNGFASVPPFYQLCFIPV

Take `O=C(OCCCCCOC(=O)c1ccccc1)c1ccccc1`: the half-maximal activity concentration (AC50) is 2.7 µM (active) in assay [1]; 0.627 µM (active) in [2]; 1.58 µM (active) in assay [4]; 0.942 µM (active) in assay [5]; 0.969 µM (active) in [6]; 2.44 µM (active) in [7]. The AC50 in assay [8] is 0.726 µM (active). Further, the molecule was called inactive in [3], in [9] and in [10].

As to `Nc1ccc(S(=O)(=O)c2ccc(N)cc2)cc1`, the call in [1], in [2], in assay [4], in assay [5], in assay [8] and in assay [9] was inactive. Besides, the values for the concentration at half-maximal activity (AC50) in assay [3], in assay [6] and in assay [10] were 12.7 µM (active), 32.4 µM (active) and 5.9 µM (active), respectively.

`COc1ccc(S(=O)(=O)N2C(=O)[C@@](c3ccccc3OC)(N3C[C@H](O)C[C@H]3C(=O)N(C)C)c3cc(Cl)ccc32)c(OC)c1`: the outcome in assay [1], in assay [3] and in assay [5] was inactive. Further, the AC50 in assay [2] was 12.2 µM (active); in [4], 22.2 µM (active); in assay [6] it was 28.9 µM (active); in [7], 21.5 µM (active); in assay [8], 23 µM (active); in [9], 20.5 µM (active). The AC50 in assay [10] was 33.6 µM (active).

With `NCC1(Cc2noc(=O)[nH]2)CCCCC1`, the molecule was classed as inactive in assay [1], in assay [2], in assay [3], in [4], in [5] and in [6]. For the same molecule, the call in [7], in assay [8], in assay [9] and in assay [10] was inactive.

With `Cc1ccc(C)c(O)c1C`, the molecule was classed as inactive in [1], in assay [3], in [5], in assay [6], in [7] and in assay [8]. For the same molecule, the molecule was classed as inactive in assay [9] and in assay [10]. In addition, in [4], the half-maximal activity concentration (AC50) was 50 µM (active).

In the case of `Nc1ccc2c(c1)C(=O)c1ccccc1C2=O`, the call in assay [1], in assay [3], in assay [5] and in assay [7] was inactive. Also, the AC50 was 4.96 µM (active) in assay [4]; 11.3 µM (active) in [6]; 3.97 µM (active) in [8]; 1.04 µM (active) in [9]; 14.3 µM (active) in [10].

With `CCCCCCCCCCC`, the outcome in assay [1], in assay [3], in assay [4], in assay [5], in [6] and in assay [7] was inactive. In addition, the call in assay [8], in assay [9] and in assay [10] was inactive.

As for `CCCCOC(=O)CCCCCCCCC(=O)OCCCC`, the outcome in assay [1], in [2], in assay [3], in assay [4], in assay [5] and in assay [6] was inactive. In addition, the molecule was classed as inactive in assay [7], in assay [8], in assay [9] and in assay [10].

For `O=C(N[C@@H](Cc1ccccc1)[C@@H](O)C(=O)N1C[C@@H](O)[C@@H](O)C1)c1cc2cc(Cl)ccc2[nH]1`, the molecule was classed as inactive in assay [1], in assay [3], in assay [5], in [8] and in assay [10]. In addition, the concentration at half-maximal activity (AC50) in assay [4] was 74.1 µM (active); in assay [6], 11.9 µM (active); in assay [7] it was 4.24 µM (active); in assay [9] it was 12.5 µM (active).

As for `COc1ccc(C)cc1N`, the result in assay [1], in assay [3], in assay [4], in assay [5], in assay [7] and in assay [8] was inactive. Further, the outcome in assay [9] and in [10] was inactive. In addition, the AC50 in assay [6] was 25.6 µM (active).

For `Cc1cccc(Nc2cc(Cl)nc(SCC(=O)O)n2)c1C`, the concentration at half-maximal activity (AC50) is 0.276 µM (active) in assay [1]; 65.4 µM (active) in assay [6]; 50 µM (active) in [7]; 50 µM (active) in assay [8]; 22.3 µM (active) in [10]. Further, the call in [2], in assay [3], in assay [4], in assay [5] and in assay [9] was inactive.

In the case of `Cc1ccc(C(C)C)c(O)c1`, the molecule was classed as inactive in assay [1], in assay [3], in [4], in [5], in assay [6] and in assay [7]. The molecule was classed as inactive in assay [8], in [9] and in [10].

Regarding `COCCOC[C@H](CC1(C(=O)NC2CCC(C(=O)O)CC2)CCCC1)C(=O)Oc1ccc2c(c1)CCC2` (some centres not stated), the molecule was called inactive in assay [1], in [3], in [4], in [5], in assay [6] and in assay [7]. Further, the result in assay [8], in [9] and in assay [10] was inactive.

Regarding `CCCCCCCCCCCCCO`, the molecule was called inactive in [1], in [3], in assay [4], in [5], in [6] and in [7]. Further, the molecule was classed as inactive in assay [8], in assay [9] and in [10].

As for `Cc1ccccc1Cl`, the molecule was classed as inactive in assay [1], in [3], in [4], in [5], in assay [6] and in assay [7]. Besides, the outcome in [8], in [9] and in assay [10] was inactive.

Regarding `COc1cc(-c2nc(NC(=O)c3cc4cc(C)cc(C)c4n3CC(=O)O)sc2CCC2CCCCC2)c(OC)cc1Cl`, the concentration at half-maximal activity (AC50) in assay [1] was 5.4 µM (active); in [2], 11 µM (active); in [4] it was 4.88 µM (active); in [5] it was 11 µM (active); in assay [6] it was 5.76 µM (active); in assay [7] it was 7.57 µM (active). In addition, the AC50 in assay [8] is 6.7 µM (active); in assay [9] it was 6.47 µM (active); in assay [10] it was 7.86 µM (active). For the same molecule, the outcome in assay [3] was inactive.

Consider `Cc1cccc([N+](=O)[O-])c1C`, for which the call in [1], in assay [3], in [4], in assay [5], in assay [6] and in assay [7] was inactive. Also, the molecule was called inactive in [8], in assay [9] and in assay [10].

Turning to `Oc1ccc2ccccc2c1N=Nc1ccccc1`, the result in assay [1], in assay [3] and in [5] was inactive. Moreover, the concentration at half-maximal activity (AC50) in [4] is 0.232 µM (active); in assay [6] it was 31.5 µM (active); in assay [7], 9.92 µM (active); in assay [8] it was 9.55 µM (active); in assay [9], 9.92 µM (active); in [10], 21.5 µM (active).

`NS(=O)(=O)c1cc2c(cc1Cl)NCNS2(=O)=O`: the outcome in [1], in assay [3], in assay [5], in assay [6], in [7] and in [8] was inactive. The outcome in assay [9] and in assay [10] was inactive.

For the molecule `CCCCCCCCCCCCCCCCCC(=O)O`, the result in assay [1], in assay [3], in assay [4], in assay [5], in [6] and in [7] was inactive. Moreover, the call in assay [8], in [9] and in [10] was inactive.

`CCOC(=O)C(C)(C)Oc1ccc(Cl)cc1`: the outcome in assay [1], in assay [3], in assay [4], in assay [5], in [6] and in [8] was inactive. In addition, the outcome in [9] and in [10] was inactive.

On to `CCCCCCCCCCCCCCCC`, for which the molecule was called inactive in assay [1], in assay [3], in [5], in assay [6], in [7] and in [8]. The outcome in assay [9] and in assay [10] was inactive. Moreover, in assay [4], the half-maximal activity concentration (AC50) is 50 µM (active).

Values taken from PubChem BioAssay (EPA / NIEHS).
